Source: PubChem BioAssay
SF-1 inh – inhibitors of human SF-1, primary screen, cell-based, CHO-K1, Gal4-SF-1 LBD, luciferase luminescence; Steroidogenic factor 1 (Homo sapiens), Q13285; CHO-K1 Gal4-SF-1 LBD luciferase reporter; inhibition, % at 10 µM; 65,000 compounds, 0.55% hits; AID 525, 2006;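 active = inhibition above the mean inhibition of all tested compounds plus 3 SD, cut at about 48% in these data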;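 also: 0% = SF-1 transfected cells with DMSO and 100% = mock-transfected cells lacking SF-1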
Target sequence (Q13285 whole entry, looked up, the tested form may be a part): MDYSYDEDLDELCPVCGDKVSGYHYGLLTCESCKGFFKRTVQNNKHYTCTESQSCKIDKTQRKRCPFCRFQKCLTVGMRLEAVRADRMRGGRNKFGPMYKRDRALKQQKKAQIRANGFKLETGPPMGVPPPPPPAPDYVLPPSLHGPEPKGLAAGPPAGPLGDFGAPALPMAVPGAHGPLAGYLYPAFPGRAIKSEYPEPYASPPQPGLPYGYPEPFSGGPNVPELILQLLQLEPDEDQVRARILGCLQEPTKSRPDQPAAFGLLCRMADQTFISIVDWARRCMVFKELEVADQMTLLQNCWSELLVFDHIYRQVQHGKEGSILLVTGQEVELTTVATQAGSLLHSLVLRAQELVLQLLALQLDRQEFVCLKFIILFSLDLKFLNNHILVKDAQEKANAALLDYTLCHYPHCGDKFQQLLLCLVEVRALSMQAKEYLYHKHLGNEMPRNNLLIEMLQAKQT
* marks the source's active call; other numbers are inactive results. Shown is part of a subset that was picked to be rich in hits.

SMILES | SF-1 inh
O=C(O)c1cccc(COc2ccc(CO)cc2Cl)c1 | 94*
CCc1nc2oc3ccccc3c(=O)c2c(=O)n1-c1ccccc1 | -71
COc1cccc(Cn2c(-c3nonc3N)nc3ccccc32)c1 | -62
O=c1[nH]c2cccnc2n1Cc1ccco1 | -16
COC(=O)c1ccc(NC(=O)c2ccc3c(c2)OCO3)cc1 | -53
O=C(O)C1CC=CCC1C(=O)Nc1ccc(S(=O)(=O)N2CCCc3ccccc32)cc1 (stereo not given) | -12
c1ccc(OCCOc2ncnc3sccc23)cc1 | -53
Cc1ccccc1NC(=O)C1CC(=O)N(c2ccccc2F)C1 (stereo not given) | 16
Fc1ccc(Nc2nc(N3CCOCC3)c3ccccc3n2)cc1 | 19
CS(=O)(=O)N(CC(=O)NCc1ccncc1)c1cc(Cl)cc(Cl)c1 | 14
c1c2c(cc3sc(N4CCOCC4)nc13)OCO2 | -58
O=c1cc(NCC2CCCO2)[nH]c(=O)n1-c1ccc(Cl)cc1 (stereo not given) | -8
COC1Cc2ccccc2N(C(=O)N2CCN(CCO)CC2)c2ccccc21 (stereo not given) | 0
CCC1(CC)C(=O)N=C2c3ccccc3C(=O)N21 | 7
O=C(O)Cc1ccc2[nH]c3ccc(CC(=O)O)cc3c2c1 | 7
COc1ccc(Cl)c(Cn2c(NCC(C)O)nc3c2c(=O)n(C)c(=O)n3C)c1 (stereo not given) | -6
CCn1c(SCC(=O)Nc2nc(-c3ccc(C)cc3)cs2)nnc1-c1ccccc1O | -10
O=C(Nc1ccc2c(c1)OCCO2)c1ccc(Br)o1 | -59
CCOc1ccc(-c2nc(CSCC(=O)NCc3ccco3)c(C)o2)cc1 | 94*
COc1cc2nc(=S)n3[nH]c(CCn4nc(C)cc4C)nc3c2cc1OC | 61*
COc1ccc(OC)c(NC(=O)CSc2nnc(CNc3ccc(F)cc3)o2)c1 | -10
CCN1CCN(Cc2nc3c(c(=O)n(C)c(=O)n3C)n2CCCc2ccccc2)CC1 | 9
CCCCCOC(=O)c1[nH]c2c(c1C)C(=O)CC(c1ccco1)C2 (stereo not given) | 57*
COc1ccc2c(c1)CCc1c(C(=O)NC3CCCCC3)noc1-2 | -54
CCOCCCNC(=O)CS(=O)(=O)Cc1nc(-c2cccc(OC)c2)oc1C | -6
SMILES | SF-1 inh
CCOc1cccc(C(=O)Nc2nnc(-c3ccco3)s2)c1 | -11
COC(=O)Sc1nnc(-c2ccc(Br)cc2)o1 | 4
CCOc1ccc(Nc2cc(C)nc(-n3nc(C)cc3C)n2)cc1 | 65*
CCOC(=O)CSC(CC)C(=O)Nc1nnc(C(C)C)s1 (stereo not given) | -18
Cc1cccc(-n2ncc3c(N4CCOCC4)ncnc32)c1 | 65*
COc1ccc(OC)c(NC(=O)CSc2nnnn2-c2ccc3c(c2)OCO3)c1 | 91*
CC12CCC(C(=O)N3CCN(C(=O)C45CCC(C)(C(=O)O4)C5(C)C)CC3)(OC1=O)C2(C)C | -7
Nc1nc(CSc2ccccn2)nc(Nc2ccccc2)n1 | -58
Cc1cnc(C(=O)Nc2nnc(C(C)C)s2)cn1 | -68
CC(=O)c1c(C)[nH]c(C(=O)OCCCCN2C(=O)c3ccccc3C2=O)c1C | 84*
Cc1ccc(N2C(=O)Nc3ccc(Br)cc3C2(O)C(=O)NCCCN(C)C)cc1C (stereo not given) | 8
CCOC(=O)N1CCC(Nc2nc3ccccc3nc2NS(=O)(=O)c2ccc(Cl)cc2)CC1 | -54
CCSc1nnc(NC(=O)c2cc3c(s2)CCCC3)s1 | -52
O=C(CSc1nnc(COc2cccc3cccnc23)o1)N1CCc2ccccc21 | 53*
Cc1cccn2c(=O)c3cc(C#N)c(=NC(=O)c4ccc5c(c4)OCO5)n(CC(C)C)c3nc12 | 0
Cc1cc(-c2ccco2)n(CC(=O)NCc2ccco2)n1 | -12
COc1cccc(NC(=O)COc2ccccc2C(N)=O)c1 | -62
COCCNc1ncnc2c1cnn2-c1ccc(Cl)cc1 | -68
CCCCP(=O)(CCCC)c1ccccc1C(=O)O | -10
c1ccc2c(c1)CCN(c1nc3cc4c(cc3s1)OCCO4)C2 | 60*
CCc1c(C#N)c(N)nc(SCC(=O)OCc2ccccc2)c1C#N | -2
COc1ccc(C)cc1NC(=O)C1CCCN(S(=O)(=O)c2c(C)noc2/C=C/N(C)C)C1 (stereo not given) | 6
CCOC(=O)c1sc(NC(=O)C2CC2)nc1C | -8
CCC1CCCCN1C(=O)COc1cc(=O)n(C)c2ccccc12 (stereo not given) | 0
COc1cc(NC(=O)CN2C(=O)c3ccccc3C2=O)c(C(=O)O)cc1OC | -4
SMILES | SF-1 inh
O=C(Nc1nc(-c2ccccn2)cs1)c1ccc(S(=O)(=O)N2CCCCC2)cc1 | 64*
Cc1ccc(S(=O)(=O)N(CC(=O)NCc2ccncc2)C2CCCCC2)cc1 | -9
CCOC(=O)N1CCN(C(=O)CN(C)S(=O)(=O)c2ccc(OC)c(OC)c2)CC1 | 0
C=CCn1c(SCc2c(C)noc2C)nc2cc(C(=O)O)ccc2c1=O | -17
O=C(NCC(=O)N(Cc1cccs1)C(C(=O)NC1CCCC1)c1ccco1)c1cccs1 (stereo not given) | -4
Cc1c(NC(=O)c2cc(=O)[nH]c(=O)[nH]2)c(=O)n(-c2ccccc2)n1C | -3
COc1cccc2c(=O)n(CC(=O)N3CCCc4ccccc43)ccc12 | -10
